According to PubChem BioAssay (NCATS):
Results filed as inconclusive are left out. Entries that show only a call come without a potency. The source made the active and inactive calls. Calls come from the whole dose curve; as a rule, active = well fitted cell-killing curve with a large enough effect; inconclusive = small, poorly fitted or top-dose-only effect; inactive = flat fitted curve, though single readings scatter.

Experiment: Cell Viability - LYMP2-018 (AID 985);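 note: compound exposure lasted 24 hr at 37 °C; nearly all actives have a fitted effect of over 50% in size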
Settings: LYMP2-018 lymphoblastoid cells, viability (qHTS); series mostly up to 92.2 µM
Source text: NIH Chemical Genomics Center [NCGC]
NIH Molecular Libraries Screening Centers Network [MLSCN]
National Institutes of Environmental Health Sciences [NIEHS]
National Toxicology Program [NTP]
We have developed a 1536-well cell-based assay for quantitative high throughput screening (qHTS) against a number of cell lines to determine in vitro cytotoxicity of small molecules. This particular assay uses a human lymphoblastoid cell line (LYMP2-018) purchased from Coriell Institute for Medical Research.
NCGC Assay Protocol Summary:
The CellTiter-Glo luminescent cell viability assay (Promega) is a homogeneous method to measure the number of viable cells in culture. The end point readout of this assay is based on quantitation of intracellular ATP, an indicator of metabolic activity, using the luciferase reaction. Luciferase catalyzes the oxidation of beetle Luciferin to oxyluciferin and light in the presence of ATP. The luminescent signal is proportional to amount of ATP present.
Using the CellTiter-Glo luminescent cell viability assay, the amount of cellular ATP was measured in the lymphoblastoid cell line with complete culture medium following compound treatment for 24 hours. The assay was performed in opaque white Kalypsys 1536-well plates. In the screen, tetraoctylammonium bromide was used as positive control. Library compounds were measured for their ability to cause acute toxicity in the cell line, as reflected by a decrease in intracellular ATP levels, in a concentration-dependent manner. […] AC50 values were determined from concentration-response data modeled with the standard Hill equation.
qHTS protocol for CellTiter Glo lymphoblastoid cellular assay
[Step] [Parameter] [Value] [Description]
1. Reagent; 5 uL; 2500 lymphoblastoid cells/well
2. Time; 5 hr; 37 C incubation
4. Controls; 23 nL; Tetraoctylammonium bromide 6.4pM to 92 uM
5. Time; 24 hr; 37 C incubation
6. Reagent; 5 uL; CellTiter Glo reagent
7. Time; 30 min; Room Temperature
8. Detection; Luminescence; Viewlux plate reader
Keywords: cell viability, cytotoxicity, lymphoblastoid cell line, luminescence, NTPHTS, NTPHTS_NCGC, NIEHS, DSSTox, MLSMR, MLSCN, NIH Roadmap, qHTS, NCGC
Potency is the fitted concentration of half-maximal effect.

Row | SMILES | Potency
1 | Nc1ccc(Cc2ccc(N)cc2)cc1 | inactive
2 | CCCCC(CC)COC(=O)c1ccc(C(=O)OCC(CC)CCCC)c(C(=O)OCC(CC)CCCC)c1 (stereo not given) | inactive
3 | CN1CSC(=S)N(C)C1 | 12.6 µM (active)
4 | Oc1cccc(Cl)c1Cl | inactive
5 | [O-][Cl+]O | inactive
6 | CCC[N+](=O)[O-] | inactive
7 | CCCBr | inactive
8 | O=[N+]([O-])c1ccccc1O | inactive
9 | CCCC[N+](=O)[O-] | inactive
10 | O=[N+]([O-])c1cccc(O)c1 | inactive
11 | ClCCOCCCl | inactive
12 | O=c1ccc(=O)[nH][nH]1 | inactive
13 | C=CC=O | inactive
14 | ClC(Cl)c1ccccc1 | inactive
15 | ClCCBr | inactive
16 | OCCOCCO | inactive
17 | Nn1cnnc1 | inactive
18 | Oc1ccc(Cl)c(Cl)c1Cl | inactive
19 | ClCC(Cl)CCl | inactive
20 | CC(C)[N+](=O)[O-] | inactive

Row | SMILES | Potency
21 | Nc1ccc(-c2ccc(N)cc2)cc1 | inactive
22 | CCCCOC(=O)c1ccccc1N | inactive
23 | C=CCc1cc(OC)c2c(c1)OCO2 | inactive
24 | ClCC(Cl)Cl | inactive
25 | O=Cc1ccc(Cl)cc1Cl | inactive
26 | CC(C)(OOC(C)(C)c1ccccc1)c1ccccc1 | inactive
27 | CN(C)C(=O)Nc1cccc(C(F)(F)F)c1 | inactive
28 | CCOP(=S)(OCC)Oc1nc(Cl)c(Cl)cc1Cl | inactive
29 | Brc1cccc(-c2ccccc2)c1 | inactive
30 | O=C(O)CCl | inactive
31 | C=CCCl | inactive
32 | ClCC(Br)CBr (stereo not given) | inactive
33 | CC(C)CON=O | inactive
34 | CCC#N | inactive
35 | C=CC(=O)OCC(CC)CCCC (stereo not given) | inactive
36 | CCOS(C)(=O)=O | inactive
37 | O=C(Cl)OCc1ccccc1 | inactive
38 | Nc1c(Cl)cc([N+](=O)[O-])cc1Cl | inactive
39 | C=COC(C)=O | inactive
40 | O=NN1CCCCC1 | inactive
